Measured values reported in PubChem BioAssay (NCATS).
Several values for one entry are separate records, joined by “and”; a condition that tells them apart may be missing. Identical values can stand only once. Records with an inconclusive call do not appear. A call without a number means that no potency is given here. Activity calls are given as the source filed them. Calls follow the shape of the dose curve; as a rule, active = well fitted inhibition curve with a large enough effect; inconclusive = small, poorly fitted or top-dose-only effect; inactive = flat fitted curve, though single readings scatter.

Target: Ubiquitin carboxyl-terminal hydrolase 1 (Homo sapiens) (UniProt O94782)
Sequence (O94782 whole entry, looked up): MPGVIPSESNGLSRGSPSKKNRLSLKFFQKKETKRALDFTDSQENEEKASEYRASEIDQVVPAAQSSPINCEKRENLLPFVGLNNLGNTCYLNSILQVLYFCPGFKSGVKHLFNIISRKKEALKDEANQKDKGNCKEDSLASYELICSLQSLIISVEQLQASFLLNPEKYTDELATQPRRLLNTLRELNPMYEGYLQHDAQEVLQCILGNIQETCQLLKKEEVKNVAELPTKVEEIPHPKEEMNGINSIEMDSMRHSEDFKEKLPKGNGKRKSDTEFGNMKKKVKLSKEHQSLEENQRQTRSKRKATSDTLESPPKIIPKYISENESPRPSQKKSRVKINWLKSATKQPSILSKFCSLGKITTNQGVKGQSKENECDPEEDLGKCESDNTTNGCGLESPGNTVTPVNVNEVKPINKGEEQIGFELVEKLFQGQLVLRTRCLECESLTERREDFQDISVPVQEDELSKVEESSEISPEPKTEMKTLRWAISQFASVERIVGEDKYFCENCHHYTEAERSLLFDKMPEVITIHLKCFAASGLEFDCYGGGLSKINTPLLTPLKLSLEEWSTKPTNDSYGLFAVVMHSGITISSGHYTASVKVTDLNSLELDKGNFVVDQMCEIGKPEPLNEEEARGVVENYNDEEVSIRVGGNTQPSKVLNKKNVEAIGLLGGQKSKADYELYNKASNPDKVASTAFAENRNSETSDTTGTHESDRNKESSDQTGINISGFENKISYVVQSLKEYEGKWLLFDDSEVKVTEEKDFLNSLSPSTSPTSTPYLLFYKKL
Assay: Inhibitors of USP1/UAF1: Pilot qHTS (AID 504865); also: nearly all actives have a fitted effect of over 35% in size
Details: purified USP1/UAF1, Ub-rhodamine cleavage fluorescence; series mostly up to 114 µM
Text: Deubiquitinating enzymes (DUBs) are a class of enzymes that can cleave isopeptide bond formed between the C-terminal carboxylate of ubiquitin and a lysine side-chain amino group on the target protein. Among them, ubiquitin specific proteases (USPs) constitute the largest DUB family. Human USPs are emerging as promising targets for pharmacological intervention because of their connection to a number of human diseases, including prostate, colon and breast cancer (1, 2), pediatric acute lymphoblastic leukemia (3), and familial cylindromatosis (4). The advantage of inhibiting USPs lies in the potential specificity of therapeutic intervention that can lead to better efficacy and reduce nonspecific side effects.
In a collaboration between the University of Delaware and the NIH Chemical Genomics Center, a high-throughput screen assay was developed to screen for USP1/UAF1 inhibitors. This miniaturized assay has a fluorescent read-out and is used to screen the NIH Molecular Libraries Small Molecule Repository (MLSMR) in order to identify a small molecule that inhibits USP1.
NIH Chemical Genomics Center [NCGC]
NIH Molecular Libraries Probe Centers Network [MLPCN]
Assay Submitter (PI): Zhihao Zhuang, University of Delaware
1. Priolo, C., et al. (2006) The isopeptidase USP2a protects human prostate cancer from apoptosis. Cancer Res 66, 8625-8632
2. Popov, N., et al. (2007) The ubiquitin-specific protease USP28 is required for MYC stability. Nat Cell Biol 9, 765-774
3. De Pitta, C., et al. (2005) A leukemia-enriched cDNA microarray platform identifies new transcripts with relevance to the biology of pediatric acute lymphoblastic leukemia. Haematologica 90, 890-898
4. Kovalenko, A., et al. (2003) The tumour suppressor CYLD negatively regulates NF-kappaB signalling by deubiquitination. Nature 424, 801-805
3 microliters of reagents (buffer in columns 3 and 4 as negative control and 1nM USP1/UAF1 complex in columns 1, 2, and 5-48) are dispensed into Greiner black solid bottom 1536-well assay plates. Compounds are then transferred via Kalypsys pin tool equipped with 1536-pin array (10nl slotted pins, V&P Scientific, San Diego, CA). Following an incubation step of 15 min at room temperature, 1ul of Ub-Rho substrate (150nM final concentration) is added to initiate the reaction. The plates are immediately centrifuged at 1000 rpm for 15 seconds, and subsequently transferred to a ViewLux high-throughput CCD imager (PerkinElmer) wherein kinetic measurements of fluorescence are acquired using 480 nm excitation/540 nm emission filter set (6 reads every 60 seconds, see Table 1). All reagents are diluted in an assay buffer consisting of 50mM HEPES (pH 7.8), 0.5mM EDTA, 0.1 mg/ml BSA, 1mM TCEP, and 0.01% Tween-20.
Potency is read from the fitted curve at half-maximal effect.

SMILES | Potency
CCOC(=O)OC(C)OC1=C(C(=O)Nc2ccccn2)N(C)S(=O)(=O)c2ccccc21 (stereo not given) | inactive
CCCCCCc1ccc(O)cc1O | 44.7 µM (active)
O=C(Nc1ccc(Cl)c(Cl)c1)C1CC1 | inactive
CC(=O)OCC(=O)NCCCOc1cccc(CN2CCCCC2)c1 | inactive
COc1c2occc2c(OC)c2c(=O)cc(C)oc12 | 39.8 µM (active)
COc1ccc(CN2CCN(C(c3ccc(F)cc3)c3ccc(F)cc3)CC2)c(OC)c1OC | inactive
C[C@]12CC[C@@H]3c4ccc(O)cc4CC[C@H]3[C@@H]1CC[C@@H]2O | inactive
CN(C)/N=N/c1nc[nH]c1C(N)=O | inactive
COc1cccc(CCc2ccccc2OCC(CN(C)C)OC(=O)CCC(=O)O)c1 (stereo not given) | inactive
CC(C)COC(=O)c1ccc(N)cc1 | inactive
COc1cccc2c1C(=O)c1c(O)c3c(c(O)c1C2=O)C[C@@](O)(C(C)=O)C[C@@H]3O[C@H]1C[C@H](N)[C@H](O)[C@H](C)O1 | 44.7 µM (active) and 39.8 µM (active)
O=C(O)CCCCC(=O)O | inactive
Cc1cc(O)c(C(C)C)cc1Cl | inactive
C[C@H]1[C@H](NC(=O)/C(=N/OC(C)(C)C(=O)O)c2csc(N)n2)C(=O)N1S(=O)(=O)O (stereo in doubt) | inactive
O=C1CCC(c2ccc(-n3ccnc3)cc2)=NN1 | inactive
CC(C)NC[C@@H](O)COc1cccc2ccccc12 | inactive
O=C(O)CNC(=O)c1ccccc1 | inactive
CCN1CCCC1=O | inactive
OCc1ccccc1O | inactive
CO/N=C1\CN(c2nc3c(cc2F)c(=O)c(C(=O)O)cn3C2CC2)CC1CN (stereo not given) | inactive

SMILES | Potency
CCCCOc1ccc(C(=O)CCN2CCCCC2)cc1 | inactive
CCN(CC)C(=O)/C(C#N)=C/c1cc(O)c(O)c([N+](=O)[O-])c1 | inactive
Cc1ncc(CSSCc2cnc(C)c(O)c2CO)c(CO)c1O | inactive
C[C@]12CCC(=O)C=C1CC[C@H]1[C@@H]3CC[C@](O)(C(=O)CO)[C@@]3(C)C[C@H](O)[C@@]12F | inactive
CCOC(=O)c1cccc(N)c1 | inactive
CCCCc1nc(Cl)c(CO)n1Cc1ccc(-c2ccccc2-c2nn[nH]n2)cc1 | inactive
Cc1cc(N)c2cc(NC(=O)Nc3ccc4nc(C)cc(N)c4c3)ccc2n1 | 10 µM (active)
CCCCC(CC)CN=C(N)NC(N)=NCCCCCCN=C(N)NC(N)=NCC(CC)CCCC (stereo not given) | 22.4 µM (active)
O=C1[C@H]2CCCC[C@H]2C(=O)N1CCCCN1CCN(c2nsc3ccccc23)CC1 | inactive
NC(=NCCCCCCN=C(N)/N=C(\N)Nc1ccc(Cl)cc1)/N=C(\N)Nc1ccc(Cl)cc1 | 56.2 µM (active) and 50.1 µM (active)
Cc1ccnc(NS(=O)(=O)c2ccc(N)cc2)n1 | inactive
CC(C)(Oc1ccc(Cl)cc1)C(=O)O | inactive
NC(CS)C(=O)O (stereo not given) | inactive
O=C(CCCN1CCC(O)(c2ccc(Br)cc2)CC1)c1ccc(F)cc1 | inactive
Oc1c(I)cc(Cl)c2cccnc12 | inactive
O=C(O)c1cc2cc(Cc3cccnc3)ccc2o1 | inactive
COc1c(C)c2c(c(O)c1C/C=C(\C)CCC(=O)O)C(=O)OC2 | inactive
N[C@H](Cc1c[nH]c2ccccc12)C(=O)O | inactive
CCCCCC=CCC=CCCCCCCCC(=O)OCC | inactive
CN1C(CCl)Nc2cc(Cl)c(S(N)(=O)=O)cc2S1(=O)=O (stereo not given) | inactive
